The full ranking holds about 9,900 sequences; the median of “r (bound/input frequency ratio)” is about 0.7, and the highest 2% start at about 6.5. What follows is part of a selection rich in the highest values, with near analogues and random picks from the rest.

The chains are these.
B1: ENSMUSG00000004113.291|Cacna1b (ssRNA)
RNA: GGGAGUUCUACAGUCCGACGAUCGCUUCGAUAUCCGCAUGCUAGGUGUUCAGUGUGCACAGAUAGCUGGGAGGCCACGAGAGAAAGGUUGCACACAGACAGGCAGGCACUCCUUGGUGUGGUCUCUCUGUUUUGAAACUUCUGAUGACUUCUUGGUGGCUUGUUGUCUUCUACCCCAUGUUUCUCACAGGAUCUGUGUGUGUGUGUGUGUGUGUGUGUGUGUGUGUGUGUGUGUGUGUUAGCAUGUGUGUAUUAGCGUGUGUGAGUGUGUGAGCAUGCACGAGUCAUAGGAGAUGCAGGUGUACUCUUGCGGUCGCACUAGUGUGGAAUUCUCGGGUGUCAAGG
B2: ENSMUSG00000004113.303|Cacna1b (ssRNA)
RNA: GGGAGUUCUACAGUCCGACGAUCGCUUCGAUAUCCGCAUGCUAGUGUGGUCUCUCUGUUUUGAAACUUCUGAUGACUUCUUGGUGGCUUGUUGUCUUCUACCCCAUGUUUCUCACAGGAUCUGUGUGUGUGUGUGUGUGUGUGUGUGUGUGUGUGUGUGUGUGUGUUAGCAUGUGUGUAUUAGCGUGUGUGAGUGUGUGAGCAUGCACGAGUCAUAGGAGAUGCAGGUGUAUGUGUGUGGUGUGCAUAUGUGUAUGUGUGUGUGUGUGUGUGUGUGUGUAGGUGUGUUCAGCAAGUGGCUAUUCUCUUGCGGUCGCACUAGUGUGGAAUUCUCGGGUGUCAAGG
B3: ENSMUSG00000004113.302|Cacna1b (ssRNA)
RNA: GGGAGUUCUACAGUCCGACGAUCGCUUCGAUAUCCGCAUGCUAUCCUUGGUGUGGUCUCUCUGUUUUGAAACUUCUGAUGACUUCUUGGUGGCUUGUUGUCUUCUACCCCAUGUUUCUCACAGGAUCUGUGUGUGUGUGUGUGUGUGUGUGUGUGUGUGUGUGUGUGUGUGUUAGCAUGUGUGUAUUAGCGUGUGUGAGUGUGUGAGCAUGCACGAGUCAUAGGAGAUGCAGGUGUAUGUGUGUGGUGUGCAUAUGUGUAUGUGUGUGUGUGUGUGUGUGUGUGUAGGUGUGUUCAGCAAGUGCUCUUGCGGUCGCACUAGUGUGGAAUUCUCGGGUGUCAAGG
B4: ENSMUSG00000004113.305|Cacna1b (ssRNA)
RNA: GGGAGUUCUACAGUCCGACGAUCGCUUCGAUAUCCGCAUGCUAUGUUUUGAAACUUCUGAUGACUUCUUGGUGGCUUGUUGUCUUCUACCCCAUGUUUCUCACAGGAUCUGUGUGUGUGUGUGUGUGUGUGUGUGUGUGUGUGUGUGUGUGUGUUAGCAUGUGUGUAUUAGCGUGUGUGAGUGUGUGAGCAUGCACGAGUCAUAGGAGAUGCAGGUGUAUGUGUGUGGUGUGCAUAUGUGUAUGUGUGUGUGUGUGUGUGUGUGUGUAGGUGUGUUCAGCAAGUGGCUAUUGUCAACCAUAGGCUCUUGCGGUCGCACUAGUGUGGAAUUCUCGGGUGUCAAGG
B5: ENSMUSG00000004113.292|Cacna1b (ssRNA)
RNA: GGGAGUUCUACAGUCCGACGAUCGCUUCGAUAUCCGCAUGCUACAGUGUGCACAGAUAGCUGGGAGGCCACGAGAGAAAGGUUGCACACAGACAGGCAGGCACUCCUUGGUGUGGUCUCUCUGUUUUGAAACUUCUGAUGACUUCUUGGUGGCUUGUUGUCUUCUACCCCAUGUUUCUCACAGGAUCUGUGUGUGUGUGUGUGUGUGUGUGUGUGUGUGUGUGUGUGUGUGUUAGCAUGUGUGUAUUAGCGUGUGUGAGUGUGUGAGCAUGCACGAGUCAUAGGAGAUGCAGGUGUAUGUGUGCUCUUGCGGUCGCACUAGUGUGGAAUUCUCGGGUGUCAAGG
B6: ENSMUSG00000004113.295|Cacna1b (ssRNA)
RNA: GGGAGUUCUACAGUCCGACGAUCGCUUCGAUAUCCGCAUGCUAGGGAGGCCACGAGAGAAAGGUUGCACACAGACAGGCAGGCACUCCUUGGUGUGGUCUCUCUGUUUUGAAACUUCUGAUGACUUCUUGGUGGCUUGUUGUCUUCUACCCCAUGUUUCUCACAGGAUCUGUGUGUGUGUGUGUGUGUGUGUGUGUGUGUGUGUGUGUGUGUGUUAGCAUGUGUGUAUUAGCGUGUGUGAGUGUGUGAGCAUGCACGAGUCAUAGGAGAUGCAGGUGUAUGUGUGUGGUGUGCAUAUGUGUAUCUCUUGCGGUCGCACUAGUGUGGAAUUCUCGGGUGUCAAGG
B7: ENSMUSG00000004113.293|Cacna1b (ssRNA)
RNA: GGGAGUUCUACAGUCCGACGAUCGCUUCGAUAUCCGCAUGCUAGCACAGAUAGCUGGGAGGCCACGAGAGAAAGGUUGCACACAGACAGGCAGGCACUCCUUGGUGUGGUCUCUCUGUUUUGAAACUUCUGAUGACUUCUUGGUGGCUUGUUGUCUUCUACCCCAUGUUUCUCACAGGAUCUGUGUGUGUGUGUGUGUGUGUGUGUGUGUGUGUGUGUGUGUGUGUUAGCAUGUGUGUAUUAGCGUGUGUGAGUGUGUGAGCAUGCACGAGUCAUAGGAGAUGCAGGUGUAUGUGUGUGGUGUCUCUUGCGGUCGCACUAGUGUGGAAUUCUCGGGUGUCAAGG
B8: ENSMUSG00000004113.294|Cacna1b (ssRNA)
RNA: GGGAGUUCUACAGUCCGACGAUCGCUUCGAUAUCCGCAUGCUAAUAGCUGGGAGGCCACGAGAGAAAGGUUGCACACAGACAGGCAGGCACUCCUUGGUGUGGUCUCUCUGUUUUGAAACUUCUGAUGACUUCUUGGUGGCUUGUUGUCUUCUACCCCAUGUUUCUCACAGGAUCUGUGUGUGUGUGUGUGUGUGUGUGUGUGUGUGUGUGUGUGUGUGUUAGCAUGUGUGUAUUAGCGUGUGUGAGUGUGUGAGCAUGCACGAGUCAUAGGAGAUGCAGGUGUAUGUGUGUGGUGUGCAUAUCUCUUGCGGUCGCACUAGUGUGGAAUUCUCGGGUGUCAAGG
B9: ENSMUSG00000004113.290|Cacna1b (ssRNA)
RNA: GGGAGUUCUACAGUCCGACGAUCGCUUCGAUAUCCGCAUGCUACAGGAAGGUGUUCAGUGUGCACAGAUAGCUGGGAGGCCACGAGAGAAAGGUUGCACACAGACAGGCAGGCACUCCUUGGUGUGGUCUCUCUGUUUUGAAACUUCUGAUGACUUCUUGGUGGCUUGUUGUCUUCUACCCCAUGUUUCUCACAGGAUCUGUGUGUGUGUGUGUGUGUGUGUGUGUGUGUGUGUGUGUGUGUGUUAGCAUGUGUGUAUUAGCGUGUGUGAGUGUGUGAGCAUGCACGAGUCAUAGGAGAUGCACUCUUGCGGUCGCACUAGUGUGGAAUUCUCGGGUGUCAAGG

In the assay the target is TDP-43 (Homo sapiens, UniProt Q13148 1-414). The assay can be described thus: RNA Bind-n-Seq with designed 260-mer pool; 25 mM Tris-HCl, 150 mM KCl, 3 mM MgCl2, BSA (printed 500 mg/mL), 20 units/mL SUPERase IN; pH not stated; 500 nM RNA pool, 1 h, 4 C; TDP-43 5, 50, 500 nM; high values mean tight binding. The conditions noted are these: protein: recombinant; tags: SBP (GST cleaved off with PreScission; pGEX-GST-SBP). A digest of the protocol: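 Streptavidin beads captured recombinant SBP-tagged TDP-43 at 5, 50 or 500 nM, and the beads were incubated for 1 h at 4 °C with 500 nM of an in vitro-transcribed pool of 260-nt 3′ UTR oligos in 25 mM Tris-HCl, 150 mM KCl, 3 mM MgCl2, BSA and SUPERase IN. After washing, bound RNA was eluted with biotin, reverse transcribed, PCR-amplified and sequenced. Binding is reported as R, the mapped-read-normalized abundance of each oligo in the bound sample divided by its abundance in the input. Two independent protein batches served as duplicates.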
TDP-43, sequence (Q13148 whole entry): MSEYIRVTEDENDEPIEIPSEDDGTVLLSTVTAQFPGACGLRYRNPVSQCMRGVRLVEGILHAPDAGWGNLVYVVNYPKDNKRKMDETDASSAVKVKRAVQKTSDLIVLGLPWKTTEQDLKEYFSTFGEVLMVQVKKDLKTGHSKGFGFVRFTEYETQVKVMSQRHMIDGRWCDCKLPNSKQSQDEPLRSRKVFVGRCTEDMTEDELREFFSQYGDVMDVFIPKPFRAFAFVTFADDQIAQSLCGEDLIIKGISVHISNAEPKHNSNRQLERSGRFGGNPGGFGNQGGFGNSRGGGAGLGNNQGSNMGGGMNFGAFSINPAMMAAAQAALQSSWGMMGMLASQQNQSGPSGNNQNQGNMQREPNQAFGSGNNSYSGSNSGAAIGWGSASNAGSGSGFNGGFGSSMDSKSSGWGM
As for B1, the binding signal was 5.2 R (bound/input frequency ratio).

Turning to B2, the binding signal was 5.04 R (bound/input frequency ratio).

Turning to B3, the binding signal was 8.59 R (bound/input frequency ratio).

Regarding B4, the binding signal is 4.07 R (bound/input frequency ratio).

Take B5: the binding signal is 6.93 R (bound/input frequency ratio).

Consider B6, for which the binding signal is 5.7 R (bound/input frequency ratio).

With B7, the binding signal was 5.22 R (bound/input frequency ratio).

On to B8, for which the binding signal is 6.88 R (bound/input frequency ratio).

As to B9, the binding signal was 5.7 R (bound/input frequency ratio).

The values above are taken from article PMC12864922, “TDP-43 directly inhibits mRNA accumulation in neurites through modulation of mRNA stability”.
